MEKK3 PB1 HTS = modulators of MEKK3-MEK5 PB1 binding, primary screen, biochemical, wildtype MEKK3, multiplex bead flow cytometry, Alexa488-MEK5. binding response (% of control), % at 10 µM. hit rate 1.4% among 290,000. AID 1529, 2009. Mitogen-activated protein kinase kinase kinase 3 (Homo sapiens), Q99759. bead-based flow cytometry, Alexa488-MEK5 binding to MEKK3; actives lie on both sides; 0 = blocked by unlabeled MEK5, 100 = vehicle;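 active = binding response more than 3 SD above or below the average of its plate-row segment, actives on both sides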;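 note: Alexa488 bead fluorescence after subtracting the streptavidin-only scavenger bead signal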
Target sequence (Q99759 whole entry, looked up): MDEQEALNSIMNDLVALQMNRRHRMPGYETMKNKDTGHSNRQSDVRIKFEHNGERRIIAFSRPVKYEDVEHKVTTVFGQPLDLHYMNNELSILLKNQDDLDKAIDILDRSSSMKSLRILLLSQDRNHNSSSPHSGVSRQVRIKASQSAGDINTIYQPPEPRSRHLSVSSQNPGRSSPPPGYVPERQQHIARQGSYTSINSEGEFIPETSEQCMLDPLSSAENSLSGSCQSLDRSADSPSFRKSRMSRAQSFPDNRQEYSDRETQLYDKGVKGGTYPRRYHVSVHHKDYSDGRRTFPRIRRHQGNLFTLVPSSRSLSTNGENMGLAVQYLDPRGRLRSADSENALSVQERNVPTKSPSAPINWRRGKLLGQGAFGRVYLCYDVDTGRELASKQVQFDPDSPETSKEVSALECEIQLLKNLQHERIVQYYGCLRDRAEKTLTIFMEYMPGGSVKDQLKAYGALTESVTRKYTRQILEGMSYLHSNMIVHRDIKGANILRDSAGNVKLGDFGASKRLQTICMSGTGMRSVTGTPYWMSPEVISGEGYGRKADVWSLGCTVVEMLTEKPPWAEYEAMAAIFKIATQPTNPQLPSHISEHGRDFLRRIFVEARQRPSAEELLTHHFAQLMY
CRFR2-BP ag = agonists of CRF-BP/CRF-R2 complex, primary screen, cell-based, HEK293, calcium dye fluorescence, uHTS | hit rate 0.46% among 350,000 | calcium dye fluorescence (FLIPR); percent of saturating CRF peptide response | activation, % at 13.2 µM | CRF-binding protein / CRF receptor 2 complex (human) | AID 588473, 2011;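 active = activation of at least 50%, plus an integration ratio under a set limit after plate pattern correction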
MEKK2mut PB1 HTS = MEK5 binding signal on mutant MEKK2 PB1, primary screen, biochemical, multiplex bead flow cytometry, Alexa488-MEK5. hit rate 0.35% among 290,000. Alexa488-MEK5 binding to MEKK2 mutant. percent response, % at 10 µM. AID 1530, 2009; in the data active = percent response above about 24%, passing the limit was not always enough
CRFR2-BP antag = antagonists of CRF-BP/CRF-R2 complex, primary screen, cell-based, HEK293, calcium dye fluorescence, uHTS. CRF-induced calcium fluorescence. inhibition, % at 11.8 µM. hit rate 0.59% among 350,000;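 active = inhibition of the ligand-induced calcium signal above about 50% at the single tested concentration, limit read from the data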
MEKK2 WT-MEK5 = modulators of MEK5 binding to wildtype MEKK2, primary screen, biochemical, multiplex bead flow cytometry, Alexa488-MEK5 | binding response (% of control), % at 10 µM | Alexa488-MEK5 binding to MEKK2 WT; actives lie on both sides | Mitogen-activated protein kinase kinase kinase 2 (Homo sapiens), Q9Y2U5 | hit rate 1.1% among 290,000; in the data active = binding response below about 67% or above about 130%
ABCB6 inh MLPCN = ABCB6 transporter inhibitors, primary screen, K562-ABCB6 cells, flow cytometry, MLPCN library; K562-ABCB6 porphyrin accumulation, 1 h; stronger effect = lower value; fluorescence ratio to DMSO, % at 10 µM; ATP-binding cassette sub-family B member 6 (Homo sapiens), Q9NP58; AID 602162, 2011; hit rate 0.19% among 360,000;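 active = fluorescence ratio to DMSO below 75%, the collection mean minus 3 SD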;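 note: signal is porphyrin accumulated inside mitochondria; lower ratio means ABCB6 inhibition with less porphyrin fluorescence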
A number is an active result; i = inactive; nt = no result shown. Most compounds without a hit are left out; they make up all but 2.9% or so of the library.

SMILES	MEKK3 PB1 HTS	CRFR2-BP ag	MEKK2mut PB1 HTS	CRFR2-BP antag	MEKK2 WT-MEK5	ABCB6 inh MLPCN
Cc1ccc(NC(=O)CCN2C(=O)c3cccc4cccc(c34)C2=O)cc1	i	i	i	i	i	i
CCOC(=O)c1c(-c2ccc(OC)cc2)csc1NC(=O)CNCc1ccco1	i	i	i	78.4	i	i
CCN1CCN(CC(=O)N2N=CCC2c2ccccc2)CC1 (stereo not drawn)	i	i	i	69.7	i	i
CCN(CC)c1ccc(NC2=C(Cl)C(=O)c3ccccc3C2=O)cc1	i	i	i	58.8	i	i
CSc1ccccc1NC(=O)CCc1ccccc1	i	i	i	i	i	i
N=c1c2c(-c3ccccc3)c(-c3ccccc3)n(Cc3ccccc3)c2ncn1CCO	i	i	i	i	i	i
O=C(/C=C1\NC2(CCCC2)Cc2ccccc21)C(=O)N/N=C/c1ccccc1O	174	i	i	i	i	i
CCC1CCCCN1CC(=O)c1c(C)[nH]c2ccc(OC)cc12 (stereo not drawn)	i	i	i	i	i	i
CCN(CC)c1ccc(C=NCCNS(=O)(=O)c2ccc(C)cc2)cc1	i	i	i	i	-6.0	i
O=C(NC1CC1)c1cc2c(s1)CS(=O)(=O)C2	i	i	i	i	i	i
O=C(NC(=S)Nc1c(Cl)ccc2nsnc12)c1ccccc1F	i	i	i	58.5	i	i
OCCNc1nc(N2CCCCC2)nc2ccccc12	i	i	i	i	i	i
O=C1NC(=Nc2ccccc2Cl)S/C1=C\c1cccc([N+](=O)[O-])c1O	i	i	i	53	i	i
CCCN(C(=O)CCNC(=O)c1ccc(Cl)cc1)c1c(N)n(Cc2ccccc2)c(=O)[nH]c1=O	nt	i	nt	i	nt	i
O=C(CN1C(=O)NC2(CCCCC2)C1=O)Nc1cccc(S(=O)(=O)N2CCCC2)c1	nt	i	nt	i	nt	i
COc1ccccc1CNC(=O)COC(=O)c1cc(=O)c2ccccc2o1	nt	i	nt	i	nt	i
CCN(CC)CCOC(=O)CCc1cccc2ccccc12	i	i	i	i	i	i
CN(C)c1ccc(C=C2C(=O)OC(C)(C)OC2=O)cc1	i	i	i	52	i	i
COc1cc(CNc2ccc(O)cc2)cc(Br)c1OCc1ccccc1	i	i	i	i	i	i
C=CCNC(=O)/C(C#N)=C/c1ccccc1[N+](=O)[O-]	i	i	i	i	4.0	i
Cc1cc(S(=O)(=O)Nc2ccc(C(=O)NCC(C)(C)N3CCOCC3)cc2)ccc1F	i	i	i	54.1	i	i
CCN1CCN(C(=O)C(=O)c2cn(CC(=O)N3CCCCCC3)c3ccccc23)CC1	i	i	i	i	56	i
COc1cccc(NC(=O)Nc2ccc3c(c2)CCC3)c1	i	i	i	i	i	i
C=C(C)C1CC=C(CN2CCC(O)CC2)CC1 (stereo not drawn)	i	i	i	i	i	i
Cc1cc(=O)n2c3ccccc3n(CC(O)CN3CCC(C)CC3)c2c1C#N (stereo not drawn)	135	i	i	i	i	i
C[C@@H]1CN([C@H](C)CO)C(=O)CCCn2nncc2CO[C@H]1CN(C)C(=O)NC1CCCCC1	nt	i	nt	i	nt	i
COc1ccc(CC(=O)Nc2c3c(nn2C(C)(C)C)CS(=O)(=O)C3)cc1	i	i	i	i	i	i

Assay outcomes from PubChem.
